{"source": "PubChem BioAssay AID1508600", "about": "(Functional Genomics Laboratory (NCATS/FGL), 2020)", "note": "Among all 53,000 sequences or so, about 3,700 (7%) were called active. The entries come from a sample that favours actives as a whole. Unmarked numbers belong to inactive results.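 The calls were made as follows: active = gene knockdowns whose robust z-score for IL-1 alpha signal is at least 2 or at most -2, so actives lie on both sides; inactive = the rest.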", "data": [{"experiment": "Components of the Cytosolic LPS Sensing Pathway: Gene Identification via Genome-wide siRNA Screen;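 also: robust z of the log signal after scaling to non-targeting control siRNA wells of the plate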", "conditions": "RAW264.7 macrophages, IL-1a HTRF, actives lie on both sides, screened at 100 nM (by protocol), cells primed 5 h with Pam3CSK4 first", "procedure,_shortened": "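IL-1a HTRF of supernatants after 24 hour LipidA transfection of Pam3CSK4-primed (5 hours) RAW264.7 cells, 48h post-siRNA transfection (100 nM). Scores: percent of plate negative-control median, then log-based robust z-score.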", "values": [{"sequence": "GGGAGAAAAGGGUCAAAAATT against Marco", "z-score": 0.819}, {"sequence": "CCAACAAUGAUUAAUCAGCTT against Meis1", "z-score": -1.38}, {"sequence": "GGCUAUGUCUGUUUCCUUUTT against Defa-rs10", "z-score": 0.963}, {"sequence": "GGUCUUGCAUGUCUCUGAGTT against Lrrc47", "z-score": -1.45}, {"sequence": "GGAAAUAAUGACCAAGUACTT against Grk5", "z-score": -1.32}, {"sequence": "GCAAGAUUGGAAUGCUCCATT against 3830403N18Rik", "z-score": 0.309}, {"sequence": "GCCACUACCGAUUUUCCCUTT against Lctl", "z-score": "-2.29 (active)"}, {"sequence": "CCAAAUUCCUAUCAAGUUUTT against Ints2", "z-score": 1.98}, {"sequence": "GGAGAUUGUUGACCUGGUCTT against Tuba3b", "z-score": "2.03 (active)"}, {"sequence": "GCCAUAUAAUUUGACAGAGTT against Tarm1", "z-score": -0.0405}, {"sequence": "GAUCAACCUGAGCUCCAGUTT against Olfr25", "z-score": "2 (active)"}, {"sequence": "GGCUUUUAGUACUGAUAGUTT against Neu3", "z-score": "2.6 (active)"}, {"sequence": "GCACACCUAUGUCCACUCUTT against Aars", "z-score": -0.923}, {"sequence": "GGAAGUUUGCUCCAGCCUUTT against Tmem33", "z-score": -0.202}, {"sequence": "GGAAAGGAAAAUCAACUUCTT against Usp14", "z-score": 0.0989}, {"sequence": "CCUGCGUUGACCAAUCAGATT against C2cd2l", "z-score": -1.26}, {"sequence": "CGGCACUAGGAAGCUUUUATT against Inpp5a", "z-score": -0.185}, {"sequence": "CCGGAGGUUCCAACAAACUTT against Dlx1", "z-score": -0.591}, {"sequence": "GGUACUUUGGAGAUUGUAATT against Rdh14", "z-score": -0.462}, {"sequence": "GCUACAUGAUUCAGCGGAATT against Itga3", "z-score": -1.23}, {"sequence": "GCUCAUUGAGUACAAGACCTT against Ndufs2", "z-score": 1.76}, {"sequence": "GGAAGUGGUCCACCUGAUCTT against Mms19", "z-score": -0.324}, {"sequence": "GGCAGAAUUUGAGCACUUUTT against B4galnt2", "z-score": "-2 (active)"}, {"sequence": "GGAGAUGAUGAUUUACAAATT against Spred1", "z-score": 0.723}, {"sequence": "GGGAAAGACUCAAGGUCCUTT against Olfr586", "z-score": 0.774}, {"sequence": "GGUGAUGCUAAAUUCUGAUTT against Mpc2", "z-score": -1.92}, {"sequence": "GGUGGACCUGCACUUUACCTT against Fam135b", "z-score": 0.67}, {"sequence": "GGUCUACGUUAUUAUUACCTT against Etv2", "z-score": -0.537}, {"sequence": "CCGAUAAUGCUUUCUUUGGTT against Ppp1cc", "z-score": 0.547}, {"sequence": "GGACAGUGUGUUUUCUUGUTT against Ankle1", "z-score": 0.551}, {"sequence": "GGUACCGGAGUCUGAAACATT against Drp2", "z-score": "-2.53 (active)"}, {"sequence": "GGAAGAACCACCACAAACUTT against Cstdc2", "z-score": -0.0281}, {"sequence": "GCAUGAGGAAAAAUCUUCATT against Neurod4", "z-score": -0.158}, {"sequence": "GGACUCUGAUCUGGAGUAGTT against Slc51a", "z-score": -0.397}, {"sequence": "GGGUUUCUUGUUGGUUUUATT against Dock5", "z-score": "2.29 (active)"}, {"sequence": "GGAUCAUCACUACUACAAUTT against 4932415M13Rik", "z-score": "2.37 (active)"}, {"sequence": "GGGUCCAAUAAACAUGUCUTT against B3galt4", "z-score": 0.234}, {"sequence": "GGAAGUGGUGGAACUCCUGTT against Tmem215", "z-score": "-2.65 (active)"}, {"sequence": "GGUCCUUAGGUGACCUCCUTT against Lrrc20", "z-score": -0.249}, {"sequence": "GGUGCAGAGAAGUGUAACATT against Slc25a21", "z-score": -1.6}, {"sequence": "CGUCAAUUCACACCAUUCATT against Gsk3a", "z-score": -1.25}, {"sequence": "GGAUAUUCCCAAUUACAAGTT against Plxna3", "z-score": -0.469}, {"sequence": "GCUUGUGUCACCUACGGAATT against Mterf2", "z-score": 0.944}, {"sequence": "GGAAACACCAAGAUUCCAGTT against Sprr3", "z-score": -0.445}, {"sequence": "GGUUCCAACAAUUGUAAAGTT against Chl1", "z-score": -0.00378}, {"sequence": "GGGAUUAUACUAAUCCAACTT against Wdr45", "z-score": 1.24}, {"sequence": "GCCACUCACCUGUAGUUCUTT against BC049715", "z-score": 0.0758}, {"sequence": "GGAGGCUGAGUAUUGGCUUTT against Pi4k2b", "z-score": -1.06}, {"sequence": "GGUAUUUGAAUUUCGUCCCTT against Zc3h15", "z-score": 0.122}, {"sequence": "GGGUUUCAACCGUCACCUGTT against Pygl", "z-score": -1.89}, {"sequence": "GGACAAAAUUAGACCUUUGTT against Arf2", "z-score": 0.47}, {"sequence": "GGAAGUUAUUGCCAGCGAGTT against Fbxo5", "z-score": -0.418}, {"sequence": "GGAUUUUCAUCGUGCUUUGTT against Necab3", "z-score": 1.23}, {"sequence": "GGUGACUGACAGCUGCCAATT against Prima1", "z-score": 0.0318}, {"sequence": "GGGCGAACAGGACAAUUAUTT against Med22", "z-score": -0.421}, {"sequence": "CCAAGACUGUGACAAGUUUTT against Ctsz", "z-score": -0.557}, {"sequence": "GGAUUAUCAGAAGUGUGUCTT against Mrps35", "z-score": -0.117}, {"sequence": "GCGAGCUAAUGUCACAUUCTT against Il17ra", "z-score": "3.74 (active)"}, {"sequence": "GGUUGUACCUACAACAGAUTT against Tiprl", "z-score": -0.773}, {"sequence": "GGGUCUUUGUACAGAUUGCTT against Olfr275", "z-score": 0.0844}, {"sequence": "GAGGGACUGUAAUGUUGACTT against Olfr560", "z-score": 0.0877}, {"sequence": "GCACUGUUCUCAAAGUUAATT against Ddx3x", "z-score": -0.248}, {"sequence": "GGCAGAUGUGUUUGCUUUUTT against Pbk", "z-score": "3.51 (active)"}, {"sequence": "GGCUACCUUCUACCUAAGGTT against Cyp2g1", "z-score": 1.42}, {"sequence": "GCUUAGGAAUGGCGACAACTT against Vmn1r188", "z-score": -0.413}, {"sequence": "CCACAAUUUUUUCUGCCUCTT against Olfr492", "z-score": -0.694}, {"sequence": "GGAAGAAAAGGCUUCUCUUTT against Ube3c", "z-score": -0.00788}, {"sequence": "GUGCUUCUGAUCUCCUACATT against Olfr223", "z-score": 1}, {"sequence": "GGUGAGGUUCAAACAUUCUTT against Sdf2", "z-score": 0.0627}, {"sequence": "GGCAAGAAAAACACUUUAUTT against Parp3", "z-score": 1.85}, {"sequence": "GGCCAUGGUGGCGUGUUAUTT against Egln2", "z-score": -0.524}, {"sequence": "GGAGAAUGGAAAGUAUGGGTT against D1Pas1", "z-score": -1.99}, {"sequence": "GGCGGCUGAAAGUUUUGCATT against Pklr", "z-score": 0.94}, {"sequence": "CCAUUUACCUCAUAGGACCTT against Crb3", "z-score": -0.239}, {"sequence": "CGGUACAGGGUAAAGGACATT against Prss41", "z-score": 0.00568}, {"sequence": "GGGAGCAAAAGCUUUACUUTT against Prl3c1", "z-score": "2.25 (active)"}, {"sequence": "GGCCCAACACCUUUAUCAUTT against Akt1", "z-score": "2.77 (active)"}, {"sequence": "GGUAAGCAUGGAAAGGCUGTT against Prdm15", "z-score": -0.0134}, {"sequence": "GGAGAGCAGUGAUAACCAGTT against Cracd", "z-score": "2.06 (active)"}, {"sequence": "GUCUACAUCAACAUGCCUGTT against Hcst", "z-score": 0.729}, {"sequence": "GGAAUACAAAUUCAAGAUCTT against Vamp5", "z-score": -0.82}, {"sequence": "GGAACUGGGUUCAUCCACATT against Snrpb2", "z-score": "-2.02 (active)"}, {"sequence": "GGUAUCAAAACAACAGUCCTT against Upk1b", "z-score": -0.709}, {"sequence": "GGAACAGCUGACCUACUUUTT against Ahi1", "z-score": 1.08}, {"sequence": "GCUCCUAUUACUGAAUUUATT against Olfr749", "z-score": -0.445}, {"sequence": "GGAUGAAUAAGGACAGAUUTT against Phospho2", "z-score": 0.335}, {"sequence": "GGCGUGAUAGCUGGACUUATT against Eola1", "z-score": 0.439}, {"sequence": "GCCUUUACUGGAUUCAUUGTT against Acadm", "z-score": "2.53 (active)"}, {"sequence": "GGACCCAAAUCUUUUUAGATT against Wac", "z-score": -1.03}, {"sequence": "GCAAGUGACGGUUUAUCUGTT against Las1l", "z-score": -1.68}, {"sequence": "GGAUUGAAGUCCCUUUACUTT against Zdhhc16", "z-score": "2.27 (active)"}, {"sequence": "GGAAUAUGCCCAAGUUUUUTT against Ctnna1", "z-score": "2.86 (active)"}, {"sequence": "CCCAUCUCCUUAAAGUCAATT against Ripk3", "z-score": 1.32}, {"sequence": "GGCGGAGGAAGAGUUCAACTT against Atp6v1e2", "z-score": -0.393}, {"sequence": "GGAAUAUCACUUCCAUACATT against Ntrk3", "z-score": 0.587}, {"sequence": "GGACCAUAAAGUGUUACUATT against Tnrc6b", "z-score": 0.526}, {"sequence": "GGCGAGAAACCUUUCAGAUTT against Zic4", "z-score": "4.72 (active)"}, {"sequence": "GGAAAUUUGGAAAUUGCCUTT against Ntm", "z-score": "2.46 (active)"}, {"sequence": "GCAGAGUGACUUUGAAGCGTT against Klf10", "z-score": 0.844}, {"sequence": "GCUUUGGACAAUAAGAAGUTT against Cdkl1", "z-score": -0.838}, {"sequence": "GGGAAGAGAAAACUGGACUTT against Xrcc1", "z-score": "3.01 (active)"}, {"sequence": "GCAGGUUCACGACACCAACTT against Sv2a", "z-score": -1.35}, {"sequence": "GCUCAGAAGUCCAAGAUACTT against Casp12", "z-score": -1.86}, {"sequence": "GGCACAAGUUGACCAAUAUTT against Rtn1", "z-score": -0.263}, {"sequence": "GGGUAUUAAGCAGGGAUCGTT against 1810009A15Rik", "z-score": 1.11}, {"sequence": "GCGCGACAAAUCGUAGGCUTT against Mamstr", "z-score": "-2.13 (active)"}, {"sequence": "GGAGCAUCCUGGCAAACAGTT against Slc51b", "z-score": -1.32}, {"sequence": "GGUGGGAUGAUCAUAAGUUTT against Ppnr", "z-score": -0.0428}, {"sequence": "GCAUCAUACCACUGUGUUUTT against Obox1", "z-score": -1}]}]}
